Measurements: the supplement of paper PMC7156485
± gives the standard deviation of the averaged measurements.

What was measured:
Details in all cases: concentration: 10 µM; 24 h
HCC1569 [1] = experiment: cell number relative to DMSO (% of DMSO); higher = more cells (less growth inhibition / toxicity)
Procedure, shortened: (§1)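 Six fields per well were imaged at ×10 after the cells were fixed in 3.7% formaldehyde and stained with a rabbit anti-H1.0 antibody, an AlexaFluor 647 secondary and DAPI. The HCC1569 and TDF cells had been plated at 800 per well in 384-well plates (RPMI, 10% FBS) and treated in triplicate with compounds at 10 µM for 24 h at 37 °C. The values are the median of replicates of H1.0 nuclear intensity or cell number, as percent of the plate control. Smoothing for positional effects was applied to HCC1569 data.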

TDF [2] = experiment: as above
Procedure, shortened: as §1

TDF [3] = experiment: H1.0 immunofluorescence intensity relative to DMSO (% of DMSO); higher = stronger H1.0 induction, active = 120 or more
Procedure, shortened: as §1

HCC1569 [4] = experiment: H1.0 immunofluorescence intensity relative to DMSO (% of DMSO); higher = stronger H1.0 induction, active = 140 or more
Procedure, shortened: as §1
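For H1.0 immunofluorescence intensity relative to DMSO in this document: TDF is a line of transformed human dermal fibroblasts of mesenchymal origin.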
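For cell number relative to DMSO in this document: TDF denotes transformed human dermal fibroblasts of mesenchymal origin.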

Structure (SMILES) | cell number (HCC1569 [1]) | cell number (TDF [2]) | H1.0 immunofluorescence intensity (TDF [3]) | H1.0 immunofluorescence intensity (HCC1569 [4])
OCC1CCCN2CCCCC12 (centres undefined) [Lupinine] | 109 | 104 | 96.3 (inactive) | 84.3 (inactive)
CC(C(O)CCC(C)(C)O)C1CCC2(O)C3=CC(=O)C4CC(O)C(O)CC4(C)C3CCC12C (centres undefined) [Ecdysone] | 103 | 112 | 90.8 (inactive) | 88.8 (inactive)
CN(C)C(=O)Oc1ccc[n+](C)c1.[Br-] [Pyridostigmine bromide] | 103 | 107 | 96.8 (inactive) | 108 (inactive)
CS(=O)(=O)O.Cc1c(C(=O)c2cccc3ccccc23)c2cccc3c2n1C(CN1CCOCC1)CO3 (stereo not drawn) [( R)-(+)-WIN 55,212-2 mesylate] | 72.8 | 53.4 | 131 (active) | 209 (active)
N#CC(C#N)=Cc1ccc([N+](=O)[O-])c(O)c1 [Tyrphostin AG 126] | 99.1 | 111 | 102 (inactive) | 103 (inactive)
CCCCCC=CCC=CCC=CC=CC(CCCC(=O)O)OO (centres undefined) | 101 | 100 | 98.5 (inactive) | 106 (inactive)
CCCCCCCCCCCCCC(=O)OC1C(C)C2(O)C(C=C(CO)CC3(O)C(=O)C(C)=CC32)C2C(C)(C)C12OC(C)=O (stereo not drawn) [4alpha-Phorbol-12-myristate-13-acetate] | 98.4 | 111 | 95.6 (inactive) | 108 (inactive)
CC(=O)OCC1=C(C(=O)[O-])N2C(=O)C(NC(=O)CCCC(N)C(=O)[O-])C2SC1.[Zn+2] (centres undefined) [Cephalosporin C zinc salt] | 101 | 101 | 97.3 (inactive) | 90.8 (inactive)
OC1CN2CCC(O)C2C(O)C1O (centres undefined) [Castanospermine] | 100 | 104 | 89.5 (inactive) | 90.4 (inactive)
CC1CCC2N(C1)CC1C3CC4C(CC(=O)C5CC(O)CCC54C)C3CCC1C2(C)O (centres undefined) [Imperialine] | 102 | 88.5 | 97.1 (inactive) | 92.1 (inactive)
CC(NC(C)(C)C)C(=O)c1cccc(Cl)c1.Cl (centres undefined) [Bupropion hydrochloride] | 106 | 109 | 102 (inactive) | 99.7 (inactive)
CCCCCC=CCC=CCC=CCCCCCCC(=O)NCCO [Anandamide (20:3,n-6)] | 101 | 97.4 | 102 (inactive) | 103 (inactive)
CC1=C2C(=O)C3C(CC=C4CC(O)CCC43C)C2CCC12OC1CC(C)CNC1C2C (centres undefined) [Jervine] | 97.9 | 104 | 94.3 (inactive) | 92 (inactive)
CN(C)C(=O)Oc1cccc([N+](C)(C)C)c1.[Br-] [Neostigmine bromide] | 107 | 98.4 | 89.5 (inactive) | 89.4 (inactive)
C=CCN1CC(C)N(C(c2ccc(C(=O)N(CC)CC)cc2)c2cccc(OC)c2)CC1C (centres undefined) | 102 | 102 | 96.5 (inactive) | 87.8 (inactive)
COC12CC(COC(=O)c3cncc(Br)c3)CN(C)C1Cc1cn(C)c3cccc2c13 (centres undefined) [Nicergoline] | 104 | 102 | 92.9 (inactive) | 102 (inactive)
CCC1(O)C(=O)OCc2c1cc1n(c2=O)Cc2cc3ccccc3nc2-1 (centres undefined) [Camptothecin] | 54.2 ± 2.9 | 24 ± 1.1 | 128 (active) | 120 (inactive)
CC(N)c1cccc(Cl)c1Cl.Cl (racemic) | 100 | 94.2 | 102 (inactive) | 101 (inactive)
Cc1sc2ccccc2c1CC1=NCCN1.O=C(O)C(=O)O [Benazoline oxalate] | 104 | 106 | 92 (inactive) | 81.1 (inactive)
NC(=O)COc1c(F)cc(SCCNS(=O)(=O)c2ccccc2)cc1F | 106 | 102 | 93.5 (inactive) | 106 (inactive)
O=S1(=O)N(CCN2CC=C(c3c[nH]c4cc(F)ccc34)CC2)c2cccc3c2N1CCC3 | 101 | 107 | 95.4 (inactive) | 102 (inactive)
Cl.O=C(OC1CCN(CCCl)CC1)C(c1ccccc1)c1ccccc1 [4-Diphenylacetoxy-N-(2-chloroethyl)piperidine hydrochloride] | 98.2 | 94.9 | 89.5 (inactive) | 87.6 (inactive)
CN1C(=O)CCS(=O)(=O)C1c1ccc(Cl)cc1 (centres undefined) [Chlormezanone] | 101 | 108 | 85.9 (inactive) | 95.3 (inactive)
CCCCCC=CC=CC(CCCCCCCC(=O)O)OO (centres undefined) | 101 | 94 | 100 (inactive) | 94.9 (inactive)
CC12CCC3C(CCC4CC(O)CCC43C)C1CCC2=O (centres undefined) [Androsterone] | 95 | 113 | 91.7 (inactive) | 107 (inactive)
CN1CC(NS(=O)(=O)N(C)C)CC2c3cccc4c3c(cn4C)CC21.Cl (centres undefined) [Mesulergine hydrochloride] | 101 | 100 | 93.4 (inactive) | 94.2 (inactive)
